# From PubChem BioAssay
# Values without a mark were called inactive. Active and inactive are the calls of the source.
# Assay: budding yeast growth changes without added modifier – OD600, strain BY4716, 24 h, basal condition, primary screen (AID 1173)
# Conditions: S. cerevisiae BY4716 growth, OD600, 24 h; higher = more signal, called active from +8 up or from −8 down
row,SMILES,z-score
1,Cc1cc(C)c(C(O)C2C=CC3C(=O)N(c4ccccc4)C(=O)C3N2Nc2ccccc2)c(C)c1 (stereo not given),0.439
2,O=C1O[C@H](c2ccccc2)[C@H](c2ccccc2)N2[C@H]1[C@@H](C(=O)N1CCN(c3ncccn3)CC1)[C@]1(C(=O)Nc3ccc(C#CCCO)cc31)[C@H]2c1ccc(OCCO)cc1,1.01
3,O=C1CSC(c2cccc([N+](=O)[O-])c2)N1c1ccccc1 (stereo not given),0.483
4,COC(=O)C(CC#Cc1ccc2c(c1)[C@]1(C(=O)N2)[C@H](c2ccc(O)cc2)N2[C@H](c3ccccc3)[C@H](c3ccccc3)OC(=O)[C@H]2[C@@H]1C(=O)O)C(=O)OC,0.338
5,COCCCNC(=O)[C@@]1(Cc2ccccc2I)c2ccccc2C(=O)N(Cc2ccccc2Cl)[C@H]1c1ccc(CO)cc1,-1
6,COC(=O)[C@]1(Cc2ccccc2CN=[N+]=[N-])N=C(c2ccc(OCCCO)cc2)O[C@@H]1c1ccccc1,1.42
7,CN(C)CCCCCCNC(=O)[C@@H]1C[C@@H]2C(=O)NCC(=O)N2[C@@H]1c1ccc(O)cc1,-1.06
8,COC(=O)c1ccc(OC)c(/C=C\CC(CCc2ccccc2)OC(=O)c2ccncc2)c1 (stereo not given),0.0069
9,CCOC(=O)C[C@H]1[C@H](OC(=O)Cc2ccc3c(c2)OCO3)[C@@H](NC(=O)c2ccccc2)c2cc(OCCCO)ccc2N1C(=O)c1ccc2ccccc2n1,-1.02
10,CCCNC(=O)[C@@]1(Sc2ccc(C)cc2)CC(=O)N(Cc2ccccc2)[C@@H]1c1ccc(CO)cc1I,-2.59
11,CC1(C)[C@@H]2CC(C(O)C3C=CC4C(=O)N(c5ccccc5)C(=O)C4N3Nc3ccccc3F)=C[C@@H]1C2 (stereo not given in full),-0.393
12,COc1ccc(C#Cc2ccc3c(c2)[C@]2(C(=O)N3)[C@H](C(N)=O)[C@H]3C(=O)O[C@H](c4ccccc4)[C@H](c4ccccc4)N3[C@@H]2c2ccc(O)cc2)cc1,-0.299
13,COc1ccc([Si](C)(C)[C@@H]2[C@@H](CCO)O[C@]3(C(=O)N(Cc4ccc(N5C(=O)c6ccccc6Oc6ccccc65)cc4)c4ccccc43)[C@H]2C)cc1,2.15
14,NC(=O)NCC#Cc1ccc2c(c1)[C@]1(C(=O)N2)[C@H](c2ccc(O)cc2)N2[C@H](c3ccccc3)[C@H](c3ccccc3)OC(=O)[C@H]2[C@@H]1C(=O)NC[C@H](O)c1ccccc1,-0.683
15,CO[C@H]1O[C@H](CO)[C@@H](OC(=O)c2ccc(Br)cc2)[C@@H]2OC(=O)[C@H](Cc3cccc(Br)c3)C/C=C/C[C@@H](Cc3cccc(Br)c3)C(=O)O[C@@H]12,-0.611
16,CO[C@H]1O[C@H](CO)[C@@H](OC(=O)Nc2cccc(F)c2)[C@H](OC(=O)Nc2ccc3c(c2)OCO3)[C@H]1OC(=O)Nc1ccc2c(c1)OCO2,1.55
17,CC(C)C[C@H]1NC(=O)[C@H](C)NC(=O)[C@@]23C(=O)N[C@@H](Cc4ccccc4)C2[C@H](C)[C@@]2(C)O[C@H]2C3/C=C/C/C=C\CNC1=O (stereo not given in full),-0.49
18,Cc1ccc(C(C)CC(O)C2C=CC3C(=O)N(Cc4ccccc4)C(=O)C3N2n2cnnc2)o1 (stereo not given),-9.36 (active)
19,COCCCNC(=O)[C@@]1(Cc2ccccc2)COC(c2ccc(OCCCO)cc2)=N1,-0.0995
20,O=C1c2ccccc2[C@](Cc2ccccc2I)(C(=O)NC2CC2)[C@H](c2ccc(CO)cc2)N1Cc1ccccc1Cl,0.504
21,CCOC(=O)C[C@H]1[C@H](OC(=O)Cc2ccc3c(c2)OCO3)[C@@H](NC(=O)c2ccccc2)c2cc(OCCCO)ccc2N1C(=O)c1ccccc1,-0.271
22,CCOC(=O)C1=CC[C@@H](c2ccc(N(CC)CC)cc2)N(S(=O)(=O)c2ccc(C)cc2)[C@H]1c1ccc([N+](=O)[O-])cc1,-0.0341
23,COC(=O)C(CC#Cc1ccc2c(c1)[C@]1(C(=O)N2)[C@H](C(=O)N2CCc3cc(OC)c(OC)cc3C2)[C@H]2C(=O)O[C@H](c3ccccc3)[C@H](c3ccccc3)N2[C@@H]1c1ccc(OCCO)cc1)C(=O)OC,2.36
24,CC(C)N1C(=O)c2ccccc2[C@](C)(C(=O)O)[C@@H]1c1ccc(CO)cc1,-0.942
25,C=CCC(OC(C)=O)[C@@H]1[C@@H](N(Cc2ccc(-c3ccccc3)cc2)C(=O)c2cccc3ccccc23)c2cc(OCCCO)ccc2N1C(=O)c1ccc2ccccc2n1 (stereo not given in full),-0.953
